The record followed here is PubChem BioAssay (EPA / NIEHS).

The nature of assay [1]: ATG_M_61_CIS: Attagene CIS-FACTORIAL HepG2 Assay for M61 Transcription Factor (Internal Marker) (AID 2282937). The note with it: HepG2 Attagene CIS-FACTORIAL M61 internal marker reporter; actives raise or lower the signal. A digest of the protocol:
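Readout is reporter mRNA by RT-PCR, fluorescent primer extension and capillary electrophoresis, with gain or loss fitted relative to DMSO. Transfected HepG2 cells carrying endogenous-TF-driven cis reporters were exposed to chemicals for 24 hours.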

Assay [2] in a line: ATG_EGR_CIS: Attagene CIS-FACTORIAL HepG2 Assay for human Early Growth Response 1 (EGR1) (AID 2282938). Conditions: HepG2 Attagene CIS-FACTORIAL EGR reporter mRNA; actives raise or lower the signal. The method in brief: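 After 24 h compound exposure, RNA from reporter-transfected HepG2 cells was reverse-transcribed, PCR-amplified, fluorescently labelled and resolved by capillary electrophoresis. EGR1 reporter transcript changes, up or down, were fitted against DMSO, reflecting endogenous transcription-factor activity.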

A short description of assay [3]: ATG_M_19_CIS: Attagene CIS-FACTORIAL HepG2 Assay for M19 Transcription Factor (Internal Marker) (AID 2282939). Conditions: HepG2 Attagene CIS-FACTORIAL M19 internal marker reporter; actives raise or lower the signal. The method in brief:
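Chemical-treated HepG2 (24 h) with MRTU constructs; reporter transcripts detected by fluorescent RT-PCR fragment analysis on capillary electrophoresis. Internal background marker, DMSO as baseline.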

Assay [4] in a line: ATG_ERE_CIS: Attagene CIS-FACTORIAL HepG2 Assay for Estrogen Response Element (ERE) (AID 2282940). The note with it: HepG2 ERE cis-reporter, Attagene RNA transcript; actives raise or lower the signal. The method in brief: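 Human liver cells (HepG2) bearing transiently transfected, promoter-regulated reporter units were exposed 24 h. Reporter mRNA induction was detected by capillary electrophoresis of labelled RT-PCR products and fitted bidirectionally to DMSO.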

Assay [5] can be described thus: ATG_Ets_CIS: Attagene CIS-FACTORIAL HepG2 Assay for human Erythroblast Transformation Specific (ETS) (AID 2282941). The note with it: HepG2 ETS cis-reporter transcription, actives raise or lower the signal. A digest of the protocol:
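Endogenous transcription factor activity read as reporter mRNA via RT-PCR and capillary electrophoresis, with gain or loss fitted bidirectionally against DMSO. Human HepG2 liver cells, transiently transfected CIS reporter constructs, 24 h exposure.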

Assay [6] has as its target Hepatocyte nuclear factor 3-beta (Homo sapiens) (UniProt Q9Y261). Put plainly: ATG_FoxA2_CIS: Attagene CIS-FACTORIAL HepG2 Assay for human Forkhead box A2 (FOXA2) (AID 2282942). The note with it: HepG2 cis-reporter transcription factor activity, 24 h; actives raise or lower the signal. The method in brief:
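Endogenous transcription factor activity is captured via cis-element-driven reporter transcripts in transfected HepG2. Total RNA taken at 24 h post-dosing; labelled RT-PCR products resolved by capillary electrophoresis. Gain or loss fitted versus DMSO.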

The nature of assay [7]: ATG_FoxO_CIS: Attagene CIS-FACTORIAL HepG2 Assay for human Forkhead box O (FoxO) (AID 2282943). The note with it: HepG2 Attagene cis-reporter, FoxO element, mRNA; actives raise or lower the signal. A digest of the protocol:
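HepG2 cells transiently transfected with cis-element-driven reporter units report endogenous FoxO activity. After 24 h chemical exposure, reporter mRNA quantified by RT-PCR, fluorescent labeling, HpaI digestion and capillary electrophoresis; bidirectional fit versus DMSO.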

Assay [8] is described as follows: ATG_GLI_CIS: Attagene CIS-FACTORIAL HepG2 Assay for human Zinc Finger Protein GLI1 (AID 2282945). The note with it: HepG2, Attagene cis-factorial reporter mRNA, GLI element; actives raise or lower the signal. A digest of the protocol:
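Transiently transfected HepG2 cells report endogenous transcription factor activity via cis-element-driven reporter units. After 24 h compound exposure, reporter mRNA was measured by RT-PCR with capillary electrophoresis; bidirectional fitting against DMSO baseline.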

Assay [9] deals with Bile acid receptor (Homo sapiens) (UniProt Q96RI1). Kind of assay: ATG_IR1_CIS: Attagene CIS-FACTORIAL HepG2 Assay for human Nuclear Receptor Subfamily 1 Group H Member 4 (NR1H4), IR1 submotif (AID 2282946). Conditions: IR1 reporter transcription, actives raise or lower the signal. The method in brief: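 Fluorescence of capillary-separated, HpaI-digested RT-PCR reporter products gave IR1-element mRNA induction in HepG2 cells 24 h after dosing. Endogenous transcription factors drove the cis-regulated reporters; activity was fitted bidirectionally against DMSO.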

Assay [10] in a line: ATG_GRE_CIS: Attagene CIS-FACTORIAL HepG2 Assay for human Glucocorticoid Response Elements (GRE) (AID 2282947). The note with it: HepG2 GRE cis-reporter, Attagene multiplex mRNA; actives raise or lower the signal. The method in brief:
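Read-out: fluorescent reporter-transcript fragments separated by capillary electrophoresis after RT-PCR. Transiently transfected HepG2 cells carrying cis-element-driven reporter units were dosed for 24 h; gain or loss of signal fitted against DMSO control.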

Assay [11] can be described thus: ATG_ISRE_CIS: Attagene CIS-FACTORIAL HepG2 Assay for human Interferon Regulatory Factor 1 (IRF1) binding to an Interferon-Stimulated Response Element (ISRE) (AID 2282948). The note with it: HepG2 ISRE cis-reporter (Attagene), mRNA transcription readout; actives raise or lower the signal. The method in brief:
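Endogenous transcription factor activity read as reporter transcript abundance via RT-PCR and capillary electrophoresis. HepG2 cells transiently transfected, 24 h chemical exposure. Gain or loss fitted against DMSO baseline.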

Assay [12] is described as follows: ATG_M_32_CIS: Attagene CIS-FACTORIAL HepG2 Assay for M32 Transcription Factor (Internal Marker) (AID 2282949).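 Note: background control marker of the multiplexed CIS panel rather than a real target.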 The note with it: HepG2 Attagene cis-factorial M32 reporter, mRNA; actives raise or lower the signal. A digest of the protocol: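 Using DMSO as baseline, bidirectional curve fits were applied to reporter mRNA signals. These came from transiently transfected HepG2 cells exposed for 24 h, with RNA analysed by RT-PCR, FAM primer extension, HpaI digestion and CE.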

Assay [13] in a line: ATG_M_06_CIS: Attagene CIS-FACTORIAL HepG2 Assay for M06 Transcription Factor (Internal Marker) (AID 2282950). The note with it: HepG2 Attagene CIS-FACTORIAL M06 internal marker reporter; actives raise or lower the signal. The method in brief: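 Cells (HepG2, transiently carrying cis-driven reporter units) receive chemical for 24 h before RNA isolation. Reporter cDNA is PCR-amplified, FAM-labelled by primer extension, HpaI-digested and sized on a capillary analyser.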

Assay [14] addresses Hypoxia-inducible factor 1-alpha (Homo sapiens) (UniProt Q16665). Put plainly: ATG_HIF1a_CIS: Attagene CIS-FACTORIAL HepG2 Assay for human Hypoxia Inducible Factor 1 (HIF1A) (AID 2282951). The note with it: HepG2 Attagene cis-factorial HIF1a reporter transcription; actives raise or lower the signal. A digest of the protocol: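 Activity is fitted in both directions relative to DMSO. Reporter transcripts are read by RT-PCR, fluorescent primer extension and capillary electrophoresis after 24 h chemical treatment. The cells are HepG2 carrying transiently transfected cis-element-driven reporter units responding to endogenous factors.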

Assay [15] concerns the target Hepatocyte nuclear factor 6 (Homo sapiens) (UniProt Q9UBC0). Kind of assay: ATG_HNF6_CIS: Attagene CIS-FACTORIAL HepG2 Assay for human Hepatocyte Nuclear Factor 6 (HNF6) (AID 2282952). Conditions: HepG2 Attagene cis-factorial HNF6 reporter transcription; actives raise or lower the signal. A digest of the protocol:
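First, HepG2 cells were transfected with the multiplexed cis reporter library and dosed with chemical for 24 h. Next, RNA was reverse-transcribed, PCR-amplified and fluorescently labelled. Finally, HpaI-digested fragments were read by capillary electrophoresis.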

In assay [16] the target is Heat shock factor protein 1 (Homo sapiens) (UniProt Q00613). Put plainly: ATG_HSE_CIS: Attagene CIS-FACTORIAL HepG2 Assay for human Heat Shock Transcription Factor 1 (HSE) (AID 2282953). Conditions: HepG2 HSE cis-reporter, Attagene RNA transcription; actives raise or lower the signal. A digest of the protocol: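 Liver-derived HepG2 cells carry transiently introduced multiple reporter units governed by cis promoters. Reporter RNA measured 24 h post-dose through reverse transcription, PCR amplification, fluorescent labelling and capillary electrophoresis, normalised to DMSO.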

Assay [17] in a line: ATG_MRE_CIS: Attagene CIS-FACTORIAL HepG2 Assay for human Metal Responsive Element (MRE) (AID 2282954). Conditions: HepG2 MRE cis-reporter transcription, Attagene multiplex; actives raise or lower the signal. A digest of the protocol: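 RT-PCR/capillary electrophoresis readout of reporter mRNA, 24 h post-dosing, in HepG2 cells transfected with multiplexed cis-regulated reporter constructs. Gain or loss of signal fitted bidirectionally against DMSO baseline.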

Assay [18] is described as follows: ATG_PBREM_CIS: Attagene CIS-FACTORIAL HepG2 Assay for human Phenobarbital-responsive Enhancer Module (PBREM) (AID 2282955). Conditions: HepG2 PBREM cis-reporter, Attagene multiplexed transcription; actives raise or lower the signal. The method in brief:
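Endogenous transcription factor activity was read from reporter transcripts in transiently transfected human HepG2 liver cells after 24 h dosing. RT-PCR products were fluorescently labelled, HpaI-cut and sized by capillary electrophoresis; activity fitted bidirectionally against DMSO baseline.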

Assay [19] has as its target Paired box protein Pax-6 (Homo sapiens) (UniProt P26367). Kind of assay: ATG_Pax6_CIS: Attagene CIS-FACTORIAL HepG2 Assay for human Paired Box 6 (PAX6) (AID 2282956). The note with it: HepG2 CIS-FACTORIAL PAX6 reporter transcription, RNA readout; actives raise or lower the signal. A digest of the protocol:
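Read-out is reporter transcript level, measured by RT-PCR with fluorescent primer extension and capillary electrophoresis after 24 h dosing of transfected HepG2 cells. Activity in either direction fitted relative to DMSO control.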

The nature of assay [20]: ATG_GATA_CIS: Attagene CIS-FACTORIAL HepG2 Assay for human GATA Binding Protein (AID 2282944). The note with it: HepG2 GATA cis-element reporter, Attagene multiplex mRNA; actives raise or lower the signal. A digest of the protocol: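 Transfected cis-reporter HepG2 cells were treated with chemicals for 24 hours. Total RNA was then converted to cDNA, amplified with reporter-specific primers and analysed by fluorescent capillary electrophoresis, using DMSO-treated wells as baseline.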

The source made the active and inactive calls. Rule for the calls: active = hit-call score of the fitted dose curve at least 0.9, where 1 is the maximum; inactive = score below 0.9.

Heat shock factor protein 1 (Homo sapiens), sequence (Q00613 whole entry, looked up): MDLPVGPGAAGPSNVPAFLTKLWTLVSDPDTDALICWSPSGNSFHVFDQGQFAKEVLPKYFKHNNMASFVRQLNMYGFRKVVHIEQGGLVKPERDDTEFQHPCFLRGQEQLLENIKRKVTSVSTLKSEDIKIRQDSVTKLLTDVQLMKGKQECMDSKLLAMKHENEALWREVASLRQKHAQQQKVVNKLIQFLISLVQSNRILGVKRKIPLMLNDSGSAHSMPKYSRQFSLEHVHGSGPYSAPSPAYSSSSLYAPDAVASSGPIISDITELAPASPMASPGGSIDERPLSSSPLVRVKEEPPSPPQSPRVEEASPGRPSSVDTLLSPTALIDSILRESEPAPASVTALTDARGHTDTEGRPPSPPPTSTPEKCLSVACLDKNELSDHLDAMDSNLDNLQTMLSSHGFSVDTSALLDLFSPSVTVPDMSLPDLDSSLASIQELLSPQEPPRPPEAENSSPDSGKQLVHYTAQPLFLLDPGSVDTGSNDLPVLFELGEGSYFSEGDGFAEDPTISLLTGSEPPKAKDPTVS
Hypoxia-inducible factor 1-alpha (Homo sapiens), sequence (Q16665 whole entry, looked up): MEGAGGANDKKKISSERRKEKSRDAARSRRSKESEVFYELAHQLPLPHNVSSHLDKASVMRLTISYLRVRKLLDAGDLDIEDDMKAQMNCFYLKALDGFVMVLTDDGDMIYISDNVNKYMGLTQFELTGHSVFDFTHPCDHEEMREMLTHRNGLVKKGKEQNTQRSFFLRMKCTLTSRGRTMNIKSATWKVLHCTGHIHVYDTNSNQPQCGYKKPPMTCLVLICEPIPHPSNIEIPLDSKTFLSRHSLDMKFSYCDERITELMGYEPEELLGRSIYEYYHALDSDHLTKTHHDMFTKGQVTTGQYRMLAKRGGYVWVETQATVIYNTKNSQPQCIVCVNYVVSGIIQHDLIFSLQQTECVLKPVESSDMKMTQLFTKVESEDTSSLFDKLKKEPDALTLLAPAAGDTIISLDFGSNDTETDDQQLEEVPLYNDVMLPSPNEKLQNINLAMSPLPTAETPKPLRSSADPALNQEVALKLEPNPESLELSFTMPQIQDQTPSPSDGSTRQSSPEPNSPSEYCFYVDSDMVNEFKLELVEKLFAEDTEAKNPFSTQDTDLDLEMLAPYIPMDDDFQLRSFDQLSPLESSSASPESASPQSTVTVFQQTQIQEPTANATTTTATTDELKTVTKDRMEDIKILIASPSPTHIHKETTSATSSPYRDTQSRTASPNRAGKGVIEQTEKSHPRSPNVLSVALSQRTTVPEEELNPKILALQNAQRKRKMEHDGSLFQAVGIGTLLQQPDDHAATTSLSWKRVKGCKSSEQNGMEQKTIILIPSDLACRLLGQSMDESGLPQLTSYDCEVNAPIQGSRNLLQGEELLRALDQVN
Hepatocyte nuclear factor 6 (Homo sapiens), sequence (Q9UBC0 whole entry, looked up, the tested form may be a part): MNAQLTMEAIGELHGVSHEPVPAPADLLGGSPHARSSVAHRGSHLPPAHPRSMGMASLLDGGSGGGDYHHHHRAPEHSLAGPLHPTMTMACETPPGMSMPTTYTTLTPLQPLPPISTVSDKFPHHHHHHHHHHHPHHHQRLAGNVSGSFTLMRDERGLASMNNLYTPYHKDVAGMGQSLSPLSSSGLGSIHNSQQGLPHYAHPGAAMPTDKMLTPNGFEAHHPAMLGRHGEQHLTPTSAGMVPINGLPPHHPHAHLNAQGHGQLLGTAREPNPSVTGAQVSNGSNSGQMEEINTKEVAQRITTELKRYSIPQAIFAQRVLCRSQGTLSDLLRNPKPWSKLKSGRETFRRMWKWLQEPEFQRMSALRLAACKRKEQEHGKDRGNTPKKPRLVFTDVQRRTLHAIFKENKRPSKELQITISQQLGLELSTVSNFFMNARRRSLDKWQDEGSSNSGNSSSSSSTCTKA
Paired box protein Pax-6 (Homo sapiens), sequence (P26367 whole entry, looked up): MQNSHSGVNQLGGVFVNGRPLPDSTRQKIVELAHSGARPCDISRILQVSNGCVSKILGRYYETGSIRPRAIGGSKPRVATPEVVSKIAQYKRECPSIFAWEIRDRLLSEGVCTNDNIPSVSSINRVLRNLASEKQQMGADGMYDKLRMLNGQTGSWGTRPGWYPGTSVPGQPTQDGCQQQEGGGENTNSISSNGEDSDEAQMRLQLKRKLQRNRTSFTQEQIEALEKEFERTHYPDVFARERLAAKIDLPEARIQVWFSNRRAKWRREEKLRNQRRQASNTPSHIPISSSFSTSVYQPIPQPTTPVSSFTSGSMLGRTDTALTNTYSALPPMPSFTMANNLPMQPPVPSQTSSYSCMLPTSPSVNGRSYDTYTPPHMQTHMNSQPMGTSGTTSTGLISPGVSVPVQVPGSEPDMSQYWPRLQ
Hepatocyte nuclear factor 3-beta (Homo sapiens), sequence (Q9Y261 whole entry, looked up): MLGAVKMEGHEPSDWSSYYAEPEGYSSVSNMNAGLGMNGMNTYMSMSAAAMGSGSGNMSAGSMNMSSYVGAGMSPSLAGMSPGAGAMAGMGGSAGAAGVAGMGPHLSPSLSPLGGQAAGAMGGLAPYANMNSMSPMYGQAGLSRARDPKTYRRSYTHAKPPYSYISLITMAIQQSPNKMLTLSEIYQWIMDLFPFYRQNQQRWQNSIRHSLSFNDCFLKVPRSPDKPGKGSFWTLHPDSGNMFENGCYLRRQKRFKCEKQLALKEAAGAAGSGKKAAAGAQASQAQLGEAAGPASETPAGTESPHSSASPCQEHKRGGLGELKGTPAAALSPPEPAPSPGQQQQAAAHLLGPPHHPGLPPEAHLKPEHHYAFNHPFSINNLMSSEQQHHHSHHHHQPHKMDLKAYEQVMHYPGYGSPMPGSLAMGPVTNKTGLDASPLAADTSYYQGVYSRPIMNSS
Bile acid receptor (Homo sapiens), sequence (Q96RI1 whole entry, looked up): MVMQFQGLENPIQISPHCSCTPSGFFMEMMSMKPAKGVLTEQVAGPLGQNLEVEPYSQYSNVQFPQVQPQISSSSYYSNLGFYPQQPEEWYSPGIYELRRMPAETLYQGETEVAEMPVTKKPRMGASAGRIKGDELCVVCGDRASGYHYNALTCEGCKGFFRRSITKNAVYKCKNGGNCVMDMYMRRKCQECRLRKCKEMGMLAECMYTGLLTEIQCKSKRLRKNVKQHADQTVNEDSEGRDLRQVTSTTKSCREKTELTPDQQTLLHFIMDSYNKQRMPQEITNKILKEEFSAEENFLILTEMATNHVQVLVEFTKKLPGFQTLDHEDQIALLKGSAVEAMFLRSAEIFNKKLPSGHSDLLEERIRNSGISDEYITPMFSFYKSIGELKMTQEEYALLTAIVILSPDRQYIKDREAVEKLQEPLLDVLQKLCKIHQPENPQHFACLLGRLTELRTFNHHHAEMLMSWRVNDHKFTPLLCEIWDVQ

`Cc1ccc(OP(=O)(Oc2ccc(C)cc2C)Oc2ccc(C)cc2C)c(C)c1`: the call in assay [1], in assay [2], in [3], in [5], in assay [6] and in [7] was inactive. Besides, the compound was classed as inactive in assay [9], in [10], in assay [11], in [12], in [13] and in assay [14]. The call in [16], in assay [18] and in assay [19] was inactive. In addition, the AC50 (as a rule, the concentration at which the activity in the assay is half-maximal) in assay [4] was 5.48 µM (active); in assay [8] it was 25.7 µM (active); in assay [15] it was 25.4 µM (active); in assay [17], 2.33 µM (active).
On to `CNC(=O)O/N=C/C(C)(C)S(C)(=O)=O`, for which the outcome in [1], in assay [2], in assay [3], in assay [4], in assay [5] and in assay [6] was inactive. In addition, the compound was classed as inactive in assay [7], in assay [20], in [8], in assay [10], in assay [11] and in assay [13]. Moreover, the result in [14], in assay [15], in assay [16], in assay [17], in assay [18] and in [19] was inactive.
With `O=CCCl`, the compound was called inactive in [1], in assay [3], in assay [4], in [5], in assay [6] and in assay [20]. Moreover, the compound was called inactive in [10], in assay [12] and in assay [13]. In addition, the AC50 is 38.4 µM (active) in assay [2]; 26.6 µM (active) in assay [7]; 25.5 µM (active) in assay [8]; 51.9 µM (active) in assay [11]; 55 µM (active) in [14]; 32.6 µM (active) in [15]. Further, the AC50 in assay [16] was 48.6 µM (active); in assay [17] it was 43.2 µM (active); in [18] it was 25.2 µM (active); in [19] it was 42.5 µM (active).
For `N#CCC#N`, the compound was classed as inactive in [1], in assay [2], in [3], in [4], in [5] and in assay [6]. For the same compound, the outcome in [7], in [20], in assay [8], in assay [10], in assay [11] and in [13] was inactive. In addition, the result in assay [14], in [15], in assay [16], in assay [17], in [18] and in assay [19] was inactive.
On to `CCCSP(=S)(OCC)Oc1ccc(Cl)cc1Cl` (stereo unspecified), for which the call in [1], in assay [2], in [3], in assay [5], in assay [6] and in assay [7] was inactive. The result in [8], in [10], in assay [11], in [12], in [13] and in assay [14] was inactive. Also, the call in [15], in assay [17], in [18] and in assay [19] was inactive. Further, the AC50 in assay [4] was 10.3 µM (active).
As for `Nc1cccnc1`, the compound was called inactive in assay [1], in assay [2], in assay [3], in [4], in assay [5] and in assay [6]. Further, the result in assay [7], in assay [8], in assay [9], in [11], in assay [13] and in assay [14] was inactive. Further, the result in assay [15], in assay [16], in assay [17], in assay [18] and in assay [19] was inactive.
For `CCN(CC)C(=O)C(Cl)=C(C)OP(=O)(OC)OC`, the outcome in [1], in [2], in [3], in assay [4], in assay [5] and in assay [6] was inactive. For the same compound, the compound was called inactive in assay [7], in [20], in assay [8], in [10], in [11] and in [12]. In addition, the outcome in assay [13], in assay [14], in assay [15], in [16], in assay [17] and in [19] was inactive.
